Measured values published in PubChem BioAssay (NCATS).
Records with an inconclusive call do not appear. Calls of active or inactive are those of the source. Unless noted, calls come from the whole dose curve; as a rule, active = well fitted curve in the direction sought with a large enough effect; inconclusive = small, poorly fitted or top-dose-only effect, or another doubt; inactive = no such curve, though single readings can be large; an effect the other way counts as inactive or inconclusive.

Columns and labels:
[1] = AP1 Signaling Pathway (AID 357; active = well fitted curve in either direction with a large enough effect, not every such curve was filed as active;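 note: ME-180 reporter cells stimulated with EGF at its EC50 level; % is set by controls: 0 for no effect and ±100 for the full control effect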); conditions: ME-180 AP-1-bla reporter, EGF-induced, beta-lactamase ratio, 5 h; series mostly up to 17.2 µM
In short: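 AP-1-bla ME-180 cells, Opti-MEM + 0.5% dialyzed FBS, plated overnight 37 °C. Cpd titration + EC50 EGF, 5 h 37 °C. CCF4 2.5 h RT; ex 405, em 460/530 ratio → %activity, AC50.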

[2] = molecular target: Cytochrome P450 1A2 (Homo sapiens) (UniProt P05177); assay: p450-cyp1a2 (AID 410; calls by dose curve; note: potency is the fitted concentration of half-maximal effect;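 for activity change, negative = inhibition: -100% = full effect of reference inhibitor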); conditions: recombinant CYP1A2, luciferin-ME demethylation, luminescence; series mostly up to 57 µM
Chain of Cytochrome P450 1A2 (Homo sapiens) (P05177 whole entry, looked up): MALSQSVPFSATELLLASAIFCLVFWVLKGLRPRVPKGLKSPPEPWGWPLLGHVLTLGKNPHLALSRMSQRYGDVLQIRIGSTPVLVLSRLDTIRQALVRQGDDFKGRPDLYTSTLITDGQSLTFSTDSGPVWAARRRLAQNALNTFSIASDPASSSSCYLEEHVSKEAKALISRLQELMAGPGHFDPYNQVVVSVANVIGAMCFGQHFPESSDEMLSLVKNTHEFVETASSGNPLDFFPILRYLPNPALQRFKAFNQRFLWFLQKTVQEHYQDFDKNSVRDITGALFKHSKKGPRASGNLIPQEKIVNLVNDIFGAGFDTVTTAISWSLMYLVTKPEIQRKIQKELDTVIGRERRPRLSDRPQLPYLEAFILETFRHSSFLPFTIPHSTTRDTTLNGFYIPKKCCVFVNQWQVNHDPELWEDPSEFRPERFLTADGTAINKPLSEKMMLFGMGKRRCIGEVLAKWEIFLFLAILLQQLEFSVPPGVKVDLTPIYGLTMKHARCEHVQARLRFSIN
In short: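 20nM CYP1A2 with 100uM Luciferin-ME (at Km) in 100mM KPO4; compound preincubated 10 min, NADPH regeneration added, 60 min at room temperature. Luciferin quantified by luminescence after detection reagent; normalized to 57 uM furafylline.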

[3] = NFAT Signaling Pathway (AID 444; active = well fitted curve in either direction with a large enough effect, not every such curve was filed as active;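 note: carbachol stimulus at about its EC50 of 1 µM final; % is set by controls: 0 for no effect and ±100 for the full control effect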); conditions: Jurkat NFAT-bla M1, carbachol, beta-lactamase ratio, 5 h
In short: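 Jurkat cells carrying an NFAT-driven β-lactamase reporter and co-transfected muscarinic M1 receptor were treated with compound plus carbachol (1 uM final, an EC50 level) for 5 h at 37 °C. CCF4 loading followed for 1 h at RT; 460/530 nm ratio gave %activity.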

[4] = Stat Signaling Pathway (AID 446; active = well fitted curve in either direction with a large enough effect, not every such curve was filed as active;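 note: ME-180 cervical cancer cells given 40 pM IL-6 alongside compound; SIE-controlled beta-lactamase reporter measured as 460/530 nm FRET emission ratio; % is set by controls: 0 for no effect and ±100 for the full control effect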); conditions: ME-180 (cervical carcinoma) SIE beta-lactamase reporter, IL-6 stimulated, 5 h; series mostly up to 17.2 µM
In short: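 IL-6/STAT signaling read in ME-180 cells via an SIE beta-lactamase reporter. Stimulus was 40 pM IL-6 (its AC50) for 5 hrs, so both activation and inhibition register.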

[5] = molecular target: Glucocorticoid receptor (Homo sapiens) (UniProt P04150); assay: GR-GFP Redistribution (AID 450;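 active = compounds whose dose series gives a full or clear partial fitted curve of increased nuclear translocation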; note: potency is the fitted concentration of half-maximal effect); conditions: U2OS GR-GFP nuclear translocation, laser cytometry, 2 h
Chain of Glucocorticoid receptor (Homo sapiens) (P04150 whole entry, looked up, the tested form may be a part): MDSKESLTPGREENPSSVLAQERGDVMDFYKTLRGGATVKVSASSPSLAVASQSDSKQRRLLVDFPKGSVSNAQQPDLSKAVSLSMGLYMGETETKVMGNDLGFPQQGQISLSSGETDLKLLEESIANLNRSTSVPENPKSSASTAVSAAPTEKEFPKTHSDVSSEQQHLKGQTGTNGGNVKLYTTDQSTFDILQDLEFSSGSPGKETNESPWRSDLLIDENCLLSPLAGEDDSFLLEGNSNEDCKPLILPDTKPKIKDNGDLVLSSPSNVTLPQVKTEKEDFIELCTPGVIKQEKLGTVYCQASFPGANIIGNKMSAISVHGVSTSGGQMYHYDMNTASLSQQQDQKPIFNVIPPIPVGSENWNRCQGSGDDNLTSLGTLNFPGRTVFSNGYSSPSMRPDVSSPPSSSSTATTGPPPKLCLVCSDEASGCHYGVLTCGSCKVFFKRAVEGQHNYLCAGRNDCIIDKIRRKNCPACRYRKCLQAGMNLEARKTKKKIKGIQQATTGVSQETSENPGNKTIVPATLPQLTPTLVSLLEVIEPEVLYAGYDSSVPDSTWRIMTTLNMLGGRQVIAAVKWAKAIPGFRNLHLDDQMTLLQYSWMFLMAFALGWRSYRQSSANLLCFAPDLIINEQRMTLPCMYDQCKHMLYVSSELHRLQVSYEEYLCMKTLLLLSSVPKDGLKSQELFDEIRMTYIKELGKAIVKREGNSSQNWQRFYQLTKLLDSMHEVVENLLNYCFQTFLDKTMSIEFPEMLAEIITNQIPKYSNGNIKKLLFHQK

[6] = molecular target: Glucocorticoid receptor (Homo sapiens) (UniProt P04150); assay: GR-EFC Redistribution (AID 451; calls by dose curve; note: potency is the fitted concentration of half-maximal effect); conditions: CHO-K1 GR-EFC translocation, beta-gal luminescence, 2 h
In short: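 CHO-K1 cells stably expressing nuclear-localized β-gal enzyme acceptor and GR fused C-terminally to the enzyme donor fragment; ligand-driven nuclear translocation restores β-gal by complementation. Compounds titrated up to 46 uM final, 2 h at 37 °C; luminescence read.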

[7] = molecular target: Mitogen-activated protein kinase 10 (Mus musculus) (UniProt Q61831); assay: JNK3 AlphaScreen Assay (AID 530; active = well fitted curve in either direction with a large enough effect, not every such curve was filed as active;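 note: kinase came from lysate of stimulated human HepG2 cells; signal reports phosphorylation of biotinylated GST-cJun 1-79 at Ser73 with 10 µM ATP; % is set by controls: 0 for no effect and ±100 for the full control effect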); conditions: JNK3 lysate, c-Jun phosphorylation; series mostly up to 57.1 µM
In short: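 Inhibitors reduce antibody binding to phosphorylated biotin-cJun, lowering AlphaScreen luminescence. Lysates from HepG2 cells pre-activated by IL-1beta plus TNF-alpha supplied JNK3; compounds were titrated.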

[8] = molecular target: 3',5'-cyclic-AMP phosphodiesterase 4B (Homo sapiens) (UniProt Q07343); assay: qHTS Assay for Inhibitors of PDE-IV (AID 607; active = well fitted activation curve with a large enough effect in the main read-out, with a control signal flat, not every such curve was filed as active; note: % of control where 0% means no effect); conditions: HEK293 ACTOne CNG channel cells, membrane potential fluorescence; series mostly up to 22.9 µM
Chain of 3',5'-cyclic-AMP phosphodiesterase 4B (Homo sapiens) (Q07343 whole entry, looked up): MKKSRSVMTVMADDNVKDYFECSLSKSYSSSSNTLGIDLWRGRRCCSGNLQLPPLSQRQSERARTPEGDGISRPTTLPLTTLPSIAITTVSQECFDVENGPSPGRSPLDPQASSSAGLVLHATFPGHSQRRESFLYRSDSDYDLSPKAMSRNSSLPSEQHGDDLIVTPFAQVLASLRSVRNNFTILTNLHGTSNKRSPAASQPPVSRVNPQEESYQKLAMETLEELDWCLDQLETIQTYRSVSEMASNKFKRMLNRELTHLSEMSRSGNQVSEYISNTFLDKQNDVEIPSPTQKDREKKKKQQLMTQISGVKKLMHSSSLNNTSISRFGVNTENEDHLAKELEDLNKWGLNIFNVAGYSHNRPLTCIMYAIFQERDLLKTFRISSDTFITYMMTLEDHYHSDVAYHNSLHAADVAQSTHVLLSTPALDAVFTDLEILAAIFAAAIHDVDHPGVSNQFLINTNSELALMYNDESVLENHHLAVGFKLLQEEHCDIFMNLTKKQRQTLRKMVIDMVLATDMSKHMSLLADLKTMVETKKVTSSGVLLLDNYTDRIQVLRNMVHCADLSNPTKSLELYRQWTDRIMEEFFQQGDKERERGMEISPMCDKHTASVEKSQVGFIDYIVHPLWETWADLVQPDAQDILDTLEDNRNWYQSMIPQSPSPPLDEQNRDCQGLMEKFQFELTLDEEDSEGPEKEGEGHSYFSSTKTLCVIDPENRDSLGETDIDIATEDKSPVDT
In short: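 Live HEK293 cells with a modified cyclic nucleotide-gated (CNG) channel report intracellular cAMP via membrane-potential dye fluorescence (ex 535/em 590 nm). Endogenous PDE-IV was targeted. Compounds were tested at up to 22.9 uM final; RO 20-1724 100 uM served as control.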

[9] = Cell Viability - BJ (AID 421; calls by dose curve;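 note: potency is the fitted concentration of half-maximal effect; cells exposed to compound for 40 hours at 37 °C before readout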); conditions: BJ fibroblast viability, qHTS
In short: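 Quantitative HTS: ATP depletion in BJ cells after 40 hr compound exposure in complete culture medium, detected with CellTiter-Glo; AC50 from standard Hill fits.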

[10] = Cell Viability - Hek293 (AID 427;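 active = compounds whose dose-response curve shows a full or clear partial loss of cell viability, called from curve shape rather than a numeric limit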;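 note: potency is the fitted concentration of half-maximal effect; cells exposed to compound for 40 hours at 37 °C before reading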); conditions: qHTS
In short: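 AC50 values derive from Hill-modelled concentration-response of ATP-based luminescence, normalized between DMSO-only and 100 uM tamoxifen controls. Cells were exposed in complete culture medium for 40 hr at 37 °C before detection.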

[11] = Cell Viability - HepG2 (AID 433; calls by dose curve;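 note: potency is the fitted concentration of half-maximal effect; potency for ATP loss meaning cytotoxicity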); conditions: qHTS
In short: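 HepG2 hepatocellular carcinoma cells (1500/well) were treated with compounds for 40 h at 37 °C in complete medium; intracellular ATP was read by CellTiter-Glo luminescence. Data were normalized to DMSO and 100 uM tamoxifen, and AC50 came from Hill fits.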

[12] = Cell Viability - MRC5 (AID 434; calls by dose curve;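 note: potency is the fitted concentration of half-maximal effect; potency reflects cytotoxicity seen as loss of intracellular ATP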); conditions: MRC5 lung fibroblast viability, qHTS
In short: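 MRC5 normal human lung fibroblasts (1500/well) were treated with compounds for 40 hr at 37 °C in complete medium, and viable cells were measured as intracellular ATP by CellTiter-Glo luminescence. AC50 came from Hill fits, normalized to DMSO and 100 uM tamoxifen.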

[13] = Cell Viability - SK-N-SH (AID 435; calls by dose curve;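 note: potency is the fitted concentration of half-maximal effect; compound exposure lasted 40 h at 37 °C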); conditions: SK-N-SH neuroblastoma cell viability qHTS
In short: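 SK-N-SH human neuroblastoma cells (1500/well) were exposed to compounds in complete medium for 40 h at 37 °C, and intracellular ATP was then measured by CellTiter-Glo luminescence. AC50 was taken from Hill fits, normalized to DMSO and 100 uM tamoxifen.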

[14] = Cell Viability - N2a (AID 540); conditions: N2a mouse neuroblastoma cell viability; series mostly up to 92.2 µM;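 note: plate controls were DMSO alone for no effect and tamoxifen control for full effect; nearly all actives have a fitted effect of over 45% in size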
In short: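 Mouse neuroblastoma N2a cells, 1500/well, exposed to compounds 40 h at 37 °C in complete medium. Viability measured as cellular ATP by CellTiter-Glo luminescence; AC50 from Hill fits of concentration-response.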

[15] = Cell Viability - NIH 3T3 (AID 541); conditions: NIH 3T3 cell viability, qHTS; at 92.2 µM (top of the series);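 note: plate controls were DMSO alone for no effect and tamoxifen positive control for full effect; nearly all actives have a fitted effect of over 25% in size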
In short: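 Mouse NIH 3T3 fibroblasts, 1000 cells/well, rested 5 hr at 37 °C, then exposed to compound for 40 hr at 37 °C in complete medium. Viability read as intracellular ATP by CellTiter-Glo luminescence; AC50 from Hill-equation fits of concentration-response data.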

[16] = Cell Viability - HUV-EC-C (AID 542); conditions: HUV-EC-C endothelial cell viability, qHTS; series mostly up to 92.2 µM; note: % is set by controls: 0 for no effect and ±100 for the full control effect; nearly all actives have a fitted effect of over 35% in size
In short: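 HUV-EC-C human vascular endothelial cells, 1000/well, exposed to compound for 40 hr at 37 °C in complete medium. Intracellular ATP was read by CellTiter-Glo luminescence. AC50 came from Hill-equation fits of concentration-response data.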

[17] = Cell Viability - H-4-II-E (AID 543); conditions: H-4-II-E rat hepatoma viability; series mostly up to 92.2 µM; note: % is set by controls: 0 for no effect and ±100 for the full control effect; nearly all actives have a fitted effect of over 35% in size
In short: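 Rat hepatoma H-4-II-E cells, 1500 per well, treated 40 h at 37 °C in complete medium. Cellular ATP read by CellTiter-Glo luminescence; AC50 from Hill fits of concentration-response.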

[18] = Cell Viability - SH-SY5Y (AID 544); conditions: SH-SY5Y neuroblastoma cell viability; series mostly up to 92.2 µM; note: nearly all actives have a fitted effect of over 55% in size; note: potency is the fitted concentration of half-maximal effect
In short: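 SH-SY5Y human neuroblastoma cells (1500/well) incubated 5 h, then compound-treated 40 h at 37 °C in complete medium. Viability read as intracellular ATP by CellTiter-Glo luminescence after 20 min; AC50 from Hill-equation fits of qHTS concentration-response.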

[19] = Cell Viability - Mesenchymal (AID 546); conditions: mesenchymal cells viability, qHTS; series mostly up to 91.7 µM;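 note: cells exposed to compound for 40 hours before reading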
In short: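 Normal human renal glomerulus-derived kidney mesenchymal cells, 1000 per well in complete medium, were treated with compounds for 40 hr at 37 °C. Viability was read as intracellular ATP by CellTiter-Glo luminescence; AC50 values came from Hill-equation fits of qHTS concentration-response data.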

[20] = Cellular Toxicity (caspase-3) HepG2 (AID 654); conditions: HepG2 caspase-3 activation, luminescence, 0% = DMSO only, 100% = tamoxifen; series mostly up to 92.2 µM;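 note: cells exposed to compound for 16 hours before reading; 0% = DMSO alone and 100% = caspase signal from 100 µM tamoxifen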
In short: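 HepG2 cells (1500/well) were treated 16 h at 37 °C in complete medium, then caspase 3/7 activity was read by Caspase-Glo luminescence. Data were normalized to DMSO and 100 uM tamoxifen; AC50 came from Hill-equation fits of qHTS concentration-response.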

COc1c2c(cc3c1OCO3)CCN(C)C2
active: Potency [2] 2 µM
inactive: outcome [1] | activity change, negative = inhibition ([3]; at 17.2 µM (top of the series)) -27% | outcome [4] | Potency [5] > 20.6 µM | Potency [6] > 20.6 µM | outcome [7] | outcome [8]

CC(NC(C)(C)C)C(=O)c1cccc(Cl)c1 (stereo not given)
inactive: outcome [1] | activity change, negative = inhibition ([3]; at 17.2 µM (top of the series)) -27.5% | outcome [4] | Potency [5] > 20.6 µM

COc1cc(OC)c(OC)cc1C=O
inactive: Potency [9] > 92 µM | Potency [10] > 92 µM | Potency [11] > 92 µM | Potency [12] > 92 µM | Potency [13] > 92 µM | outcome [14] | activity change, negative = cytotoxicity [15] 6.21% | Potency [16] | Potency [17] | Potency [18] | outcome [19] | outcome [20]

Cc1ncsc1CCCl
active: Potency [2] 31.6 µM
inactive: Potency [5] > 46 µM | Potency [6] > 46 µM | outcome [7]

Nc1ccccc1C(=O)O
inactive: Potency [9] > 92 µM | Potency [10] > 92 µM | Potency [11] > 92 µM | Potency [12] > 92 µM | Potency [13] > 92 µM | outcome [7] | outcome [14] | activity change, negative = cytotoxicity [15] -17.8% | Potency [16] | Potency [17] | Potency [18] | outcome [19] | outcome [20]

CCCCC/C=C\C/C=C\C/C=C\C/C=C\CCCC(=O)NCC(=O)O
inactive: outcome [1] | Potency [2] | activity change, negative = inhibition ([3]; at 38 µM (top of the series)) -2.7% | Potency [5] > 46 µM | outcome [7] | outcome [8]

CN1C[C@H](C(=O)N[C@]2(C)O[C@@]3(O)[C@@H]4CCCN4C(=O)[C@H](Cc4ccccc4)N3C2=O)C=C2c3cccc4[nH]cc(c34)C[C@H]21
inactive: Potency [9] > 92 µM | Potency [11] > 92 µM | Potency [12] > 92 µM | Potency [13] > 92 µM | outcome [7] | outcome [14] | Potency [16] | outcome [20]

C[N+]1(C)[C@@H]2CC(OC(=O)[C@H](CO)c3ccccc3)C[C@H]1[C@@H]1O[C@@H]12 (stereo not given in full)
inactive: outcome [1] | outcome [4] | Potency [5] > 20.6 µM
active: activity change, negative = inhibition ([3]; at 17.2 µM (top of the series)) -68.4%

CCOC(=O)CC(SP(=S)(OC)OC)C(=O)OCC (stereo not given)
active: Potency [18] 12.6 µM
inactive: Potency [9] > 92 µM | Potency [10] > 92 µM | Potency [11] > 92 µM | Potency [12] > 92 µM | outcome [7] | outcome [14] | activity change, negative = cytotoxicity [15] -25.9% | Potency [16] | Potency [17] | outcome [19] | outcome [20]

O=P1(N(CCCl)CCCl)NCCCO1 (stereo not given)
inactive: outcome [1] | Potency [2] | Potency [9] > 92 µM | Potency [10] > 92 µM | Potency [11] > 92 µM | Potency [12] > 92 µM | Potency [13] > 92 µM | activity change, negative = inhibition ([3]; at 38 µM (top of the series)) 4.3% | Potency [5] > 46 µM | Potency [6] > 46 µM | outcome [7] | outcome [14] | activity change, negative = cytotoxicity [15] 2.35% | Potency [16] | Potency [17] | Potency [18] | outcome [19] | outcome [8] | outcome [20]

NCCc1ccc(O)cc1
inactive: outcome [1] | Potency [2] | Potency [9] > 92 µM | Potency [10] > 92 µM | Potency [11] > 92 µM | Potency [12] > 92 µM | Potency [13] > 92 µM | activity change, negative = inhibition ([3]; at 38 µM (top of the series)) 5.43% | Potency [5] > 46 µM | Potency [6] > 46 µM | outcome [7] | outcome [14] | Potency [16] | Potency [17] | Potency [18] | outcome [19] | outcome [8] | outcome [20]
active: activity change, negative = cytotoxicity [15] -149%

COC(=O)C(c1ccccc1)C1CCCCN1 (stereo not given)
inactive: Potency [9] > 92 µM | Potency [10] > 92 µM | Potency [11] > 92 µM | Potency [12] > 92 µM | Potency [13] > 92 µM | outcome [7] | outcome [14] | activity change, negative = cytotoxicity [15] -13.4% | Potency [16] | Potency [17] | Potency [18] | outcome [19] | outcome [20]

Nc1ccccc1
inactive: Potency [9] > 92 µM | Potency [10] > 92 µM | Potency [11] > 92 µM | Potency [12] > 92 µM | Potency [13] > 92 µM | outcome [7] | outcome [14] | activity change, negative = cytotoxicity [15] -16.9% | Potency [16] | Potency [17] | Potency [18] | outcome [19] | outcome [20]

CC(C)N(CCC(C(N)=O)(c1ccccc1)c1ccccn1)C(C)C (stereo not given)
inactive: outcome [1] | outcome [4]

O=C(O)CCCc1ccc(N(CCCl)CCCl)cc1
inactive: outcome [1] | Potency [2] | Potency [11] > 92 µM | activity change, negative = inhibition ([3]; at 17.2 µM (top of the series)) -26.3% | activity change, negative = inhibition ([3]; at 38 µM (top of the series)) -2.19% | outcome [4] | outcome [7] | outcome [14] | Potency [16] | outcome [19] | outcome [8]
active: Potency [10] 18.6 µM | Potency [18] 3.16 µM
